# Hits are enriched below; roughly 21% of the tested compounds scored in any of these assays.
# Pf growth 96h = Primary qHTS for delayed death inhibitors of the malarial parasite plastid, 96 hour incubation; P. falciparum luciferase reporter growth, 96 h; 320,000 compounds, 6.9% hits; Potency, µM (doses to about 28.7 µM), for inactives: at the highest dose activity change, negative = inhibition, hits mostly inhibitors; note: potency is the fitted concentration of half-maximal effect; % is set by controls: 0 for no effect and ±100 for the full control effect
#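 Erythrocytes infected with luciferase-expressing P. falciparum were dispensed at 2% hematocrit and 0.05% parasitemia (final), then incubated with compounds 96 hours at 37 C in 5% CO2. Luminescence after detection reagent addition reported growth.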
# Cycloheximide cs = Cycloheximide Counterscreen for Small Molecule Inhibitors of Shiga Toxin. cell reporter, cycloheximide protein synthesis inhibition counterscreen. 300,000 compounds, 12% hits. max response, %; in the data active = max response mostly above about 13%, no sharp cut-off; inactive = mostly below about 14%; note: read at 38.3 µM for the half of the compounds with a filed dose; 0% is about no effect
# Shiga inhibitor = A qHTS for Small Molecule Inhibitors of Shiga Toxin; 290,000 compounds, 9.2% hits; Vero cells, Shiga toxin protein synthesis inhibition reporter; AID 2315, 2010; inhibition, % at 38.7 µM; in the data active = inhibition mostly above about 28%, no sharp cut-off; inactive = mostly below about 43%; note: 0% is about no effect
# Pf growth 48h = Primary qHTS for delayed death inhibitors of the malarial parasite plastid, 48 hour incubation. P. falciparum luciferase growth in erythrocytes, 48 h. 310,000 compounds, 5.9% hits. Potency, µM (doses to about 28.7 µM), for the others: top-dose activity change, negative = inhibition, hits mostly inhibitors. AID 504832, 2011; note: potency is the fitted concentration of half-maximal effect; % is set by controls: 0 for no effect and ±100 for the full control effect
#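 Cell-based growth assay: transgenic P. falciparum expressing firefly luciferase, cultured in red cells within RPMI 1640 containing 0.5% w/v Albumax, 24 mM bicarbonate and gentamycin. A drop in luciferase activity indicates inhibition.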
# Starred values were filed as active, the others as inactive; i = inactive; ? = inconclusive; . = no result given; + = active, no number; [ ] = another dose, or the depositor's remark. Unless noted, calls come from the whole dose curve; as a rule, active = well fitted inhibition curve with a large enough effect; inconclusive = small, poorly fitted or top-dose-only effect, or another doubt; inactive = no such curve, though single readings can be large or run the other way.
SMILES,Pf growth 96h,Cycloheximide cs,Shiga inhibitor,Pf growth 48h
CC(=O)NC(Cc1ccc(F)cc1)C(=O)NC1CCN(C(=O)Nc2ccc(F)cc2)CC1 (stereo not drawn),-3%,-2,-7,-8%
CNC(=S)N1C2CCC1CC(NC(=O)NC13CC4CC(CC(C4)C1)C3)C2 (stereo not drawn),?,-2,12,12µM*
Cc1cc(C)nc(N2CCC(C(=O)Nc3ccc(Oc4ccccc4)cc3)CC2)n1,12µM*,-2,-2,-8%
O=C(NC1=NCCS1)C1COc2ccccc2O1 (stereo not drawn),-84%,-8,-24,-28%
Cc1sc(NC(=O)Cc2ccc3c(c2)OCO3)nc1-c1ccc2c(c1)CCN2C(=O)c1ccccc1F,-1%,11,15,-14%
CCN(CC(=O)Nc1ccc(OC)cc1)C(=O)c1ccccc1Sc1ccccc1C#N,18%,.,.,?
Cc1ccc(NC(=O)c2cccc(NC3=NC4CS(=O)(=O)CC4S3)c2)cc1 (stereo not drawn),30%,0,25,-4%
CCOC(=O)c1c(C)[nH]c(C)c1S(=O)(=O)NCc1ccccc1C,10%,10,-3,-1%
O=C(OCC(=O)c1ccc[nH]1)c1ccc2ccccc2n1,35%,19*,18,-2%
NCCOc1ccc(C2CCCCC2)cc1,?,17,42,48%
CC(C)NC(=O)CCS(=O)(=O)c1ccc(Br)s1,0.47µM*,17,32,38%
CC(C)C[C@@H](C(=O)NCc1ccco1)N1C(=O)N2CCc3c([nH]c4ccccc34)[C@@]2(C)C1=O,?,-1,-3,?
Cc1cc(NC(C)c2ccccc2)n2ncc(-c3ccccc3)c2n1 (stereo not drawn),137%,44*,69*,106%
O=C(CNC(=O)c1ccc2ccccc2c1)NCc1ccc(F)cc1,-10%,3,-5,0%
O=C(O)c1cc2ccccc2c(N=Nc2cccnc2)c1O,2.9µM*,-3,-2,-12%
CS(=O)(=O)ON=C1CCN(S(=O)(=O)c2ccccc2)CC1,16%,-4,-6,-18%
CN(Cc1ccc(Cl)cc1)C(=O)COC(=O)CSc1ccc([N+](=O)[O-])cc1,-2%,.,.,-29%
COc1ccc(-c2cnn(-c3ccccc3)c2N)cc1OC,3%,12,36,-3%
O=C(NCCS(=O)(=O)c1ccc(Br)cc1)c1c(F)cccc1F,30%,-4,-5,3%
COC(=O)c1c(C)[nH]c(C)c1-c1ccccc1Cl,-1%,6,21,-23%
Cc1ccn2c(C(=O)N/N=C/c3ccc(CNC(=O)C(=O)Nc4ccc(C)c(C)c4)o3)c(C)nc2c1,16%,-2,15,6%
C=CCC(CC)C(=O)NC(=O)N1CCCc2ccccc21 (stereo not drawn),-6%,7,30*,0%
CCc1c(C)sc(NC(=O)OC)c1C(N)=O,4.1µM*,12,-6,40%
Cc1ccc(C2c3c(oc4ccc(Cl)cc4c3=O)C(=O)N2CCCN2CCOCC2)o1 (stereo not drawn),?,9.5*,17,?
Cc1cccc(CS(=O)(=O)Cc2ccc(C(=O)NCc3cccs3)o2)c1,?,2,-3,-29%
SMILES,Pf growth 96h,Cycloheximide cs,Shiga inhibitor,Pf growth 48h
S=C(NCCc1ccccc1)NCC(c1ccco1)N1CCCCC1 (stereo not drawn),2.6µM*,15*,9,?
O=c1oc2c(O)cccc2cc1-c1nc2ccccc2[nH]1,-11%,47*,69*,183%
COCCn1ccc2c(OCC(=O)Nc3cc(OC)ccc3OC)cccc2c1=O,?,.,.,12µM*
COc1ccc(CN2CCNC(=O)C2CC(=O)NCC2CCOCC2)c(F)c1 (stereo not drawn),10µM*,1,-5,6%
COc1ccc(C2CC(c3ccccc3)Oc3cc(OC)ccc32)cc1 (stereo not drawn),.,13,1,.
CN1CCC(=NNC(=O)C(=O)Nc2ccccc2)CC1,79%,24*,25*,20%
CCC1CCCCN1S(=O)(=O)c1ccc(S(=O)(=O)N(Cc2ccccn2)CC2CCCO2)cc1 (stereo not drawn),17%,-1,-14,-28%
CCn1nc(C)c(CNC(=O)C2CCC(=O)N(CCc3ccc(OC)cc3)C2)c1C (stereo not drawn),1%,-4,-5,21%
CCOC(=O)c1c(C)c(C(=O)NC2CCCCCC2)c(C)n1C,.,-3,-3,-8%
CCCN1C(=O)c2cccc3c(N4CCCCC4)ccc(c23)C1=O,13µM*,-2,-7,-1%
O=C(NCCc1ccc(O)cc1)c1ccc(Cl)cc1,107%,56*,70*,127%
CCOC(=O)N1CCN(C(=O)COC(=O)C2CCN(S(=O)(=O)c3c(C)c(C)cc(C)c3C)CC2)CC1,8%,.,.,-8%
CC1=CC(C)(C)[N+](C)(C)c2ccc(C)cc21,?,-3,10,2.6µM*
COc1ccc(C[C@@H]2CN3C(=NC[C@@H]3Cc3ccc(O)cc3)N2C[C@H](C)NC(=O)CCC2CCCCC2)cc1,0.74µM*,-3,21,1.2µM*
O=C(O)Cn1cc(/C=C2/NC(=O)N(c3ccc(Cl)cc3)C2=O)c2ccccc21,6%,-8,7,?
CCCOC(=O)c1ccc(NC(=O)C2C3CCC(C3)C2C(=O)O)cc1 (stereo not drawn),59%,47*,20*,78%
COc1ccc(NC(=O)c2csc(C)c2)cc1OC,244%,25*,30*,12%
COc1ccc(CN2C3CCCC2CC(NC(=O)Nc2ccccc2C)C3)cc1 (stereo not drawn),?,1,-2,?
CCN(CC(=O)Nc1c(F)cccc1F)C(=O)Cc1ccc2c(c1)CCC2,15%,.,.,-26%
COc1cccc(/C=C(/C(=O)OCC(N)=O)c2ccccc2)c1,13%,3,8,-1%
CCOC(=O)c1c(C)[nH]c(C(=O)N/N=C/c2cccc(OC)c2)c1C,-25%,15*,+,-7%
O=C(CCCCCN1C(=O)c2ccccc2C1=O)Nc1ccc(C(=O)O)cc1,22%,3,-4,3%
CCC1/C(=N\O)CC(c2ccco2)NC1c1ccco1 (stereo not drawn),27%,-1,13,27%
O=C(Nc1ccc(-c2nc3ccccc3o2)c(O)c1)c1cc(-n2cnnc2)ccc1Cl,-16%,6,15,9.3µM*
CCN(c1ccc(NC(=O)COC(=O)c2cc3ccccc3oc2=O)cc1)C(C)C,1%,1,-1,8%
SMILES,Pf growth 96h,Cycloheximide cs,Shiga inhibitor,Pf growth 48h
COc1ccc(NC(=O)C2=NN(c3ccccc3)C(=O)CC2)cn1,18%,.,.,0%
COc1ccc(NC(=O)CN2CCC(C)CC2)c([N+](=O)[O-])c1,82%,22*,33,65%
COc1ccc(C)cc1Nc1n[n+](-c2ccccc2)c(-c2c(OC)ccc3ccccc23)s1,?,.,.,3.7µM*
O=C(O)c1cc(NCc2cccs2)ccc1N1CCOCC1,-17%,-4,-7,18%
COc1ccc(Nc2ncc(C#N)c(N)n2)c(OC)c1,26%,20*,70*,34%
CCN(Cc1cccs1)C(=O)CN1C(=O)NC(c2ccccc2)(c2ccccc2)C1=O,13µM*,.,.,?
Cc1ccc2c(CN3CCN(S(=O)(=O)c4ccc5c(c4)OCCO5)CC3)cc(=O)oc2c1C,?,-2,-5,9.3µM*
Cc1nonc1NC(=O)CSc1nc2ccccc2o1,36%,-2,1,13µM*

# Compound activity deposited in PubChem BioAssay by National Center for Advancing Translational Sciences (NCATS).
